Data on 53 compounds can be found in PubChem BioAssay (Tox21).

Inconclusive results are not listed. Unmarked numbers belong to inactive results. Calls of active or inactive are those of the source. Calls follow the shape of the dose curve; as a rule, active = well fitted cell-killing curve with a large enough effect in the repeat runs; inconclusive = weak or mixed curves, or effect the other way; inactive = flat fitted curve, though single readings scatter.

Assay [1] in a line: cAMP Responsive Elements (CRE) small molecule antagonists, cell-based qHTS assay: qHTS cell viability counter screen (AID 2060913). Also: nearly all actives have a fitted effect of over 40% in size. The conditions noted are these: CRE-bla HEK293T viability, CellTiter-Glo luminescence, 5 h; series mostly up to 92.4 µM. The procedure, abridged:
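CRE-bla HEK293T cells (2,000/well, 18 h) given compound plus NKH477 0.25 uM final for 3 h at 37C; viability counter-screen by CellTiter-Glo luminescence in same wells after 30 min.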

Assay [2] in a line: cAMP Responsive Elements (CRE) small molecule agonists, cell-based qHTS assay: qHTS cell viability counter screen (AID 2060914).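 Also: viability read after 3 h of compound exposure; nearly all actives have a fitted effect of over 50% in size.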 The conditions noted are these: CRE-bla HEK293T viability, CellTiter-Glo luminescence, 5 h; series mostly up to 92.4 µM. In outline:
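CRE-bla HEK293T cells in 10% dialyzed FBS medium were exposed to compounds for 3 h at 37C after 18 h plating. CellTiter-Glo was then added in the same wells, and luminescence was read after 30 min at room temperature.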
% is scaled to controls: 0 for no effect and ±100 for the full control effect; potency is read from the fitted curve at half-maximal effect.

Take `CO[Si](CCCS)(OC)OC`: the Potency entry in assay [1] and in assay [2] was “inactive” in each case.
For `CC(C)C(=O)OC(=O)C(C)C`, the Potency result in assay [1] and in assay [2] was “inactive” throughout.
Consider `Nc1ccc2cc3ccccc3cc2c1`, for which the Potency result in assay [1] and in assay [2] was “inactive” in each case.
Turning to `C[C@@H]1C[C@H]2[C@@H]3CCC4=CC(=O)C=C[C@]4(C)[C@@]3(F)[C@@H](O)C[C@]2(C)[C@@]1(O)C(=O)CO`, the Potency result in assay [1] and in assay [2] was “inactive” in each case.
For `CCNS(=O)(=O)c1ccc(C)cc1`, the Potency entry in assay [1] and in assay [2] was “inactive” each time.
With `CCCCCc1ccc(Cl)cc1`, the Potency result in assay [1] and in assay [2] was “inactive” throughout.
Regarding `OC1OCCOC1O` (stereo unspecified), the Potency entry in assay [1] and in assay [2] was “inactive” in each case.
Regarding `CC(=O)OC[C@H]1O[C@@H](n2ncc(=O)[nH]c2=O)[C@H](OC(C)=O)[C@@H]1OC(C)=O`, the Potency result in assay [1] and in assay [2] was “inactive” in each case.
As for `C[n+]1c2cc(N)ccc2cc2ccc(N)cc21` (tested in a mixture with another compound), the Potency result in assay [1] and in assay [2] was “inactive” each time.
In the case of `O=C1NCCN1CCO`, the Potency entry in assay [1] and in assay [2] was “inactive” throughout.
In the case of `CCOC(OCC)C(=O)c1ccccc1`, the Potency entry in assay [1] and in assay [2] was “inactive” each time.
With `CCCCCCCCCCCCCCCCCl`, the viability change, negative = cytotoxic in assay [1] is 3.61% [at 18.9 µM]. For the same compound, the activity change, negative = cytotoxicity in assay [2] was -18.4% [at 18.9 µM].
As for `CN1CCC(=C2c3ccccc3CC(=O)c3sccc32)CC1`, the Potency entry in assay [1] and in assay [2] was “inactive” throughout.
With `CC(C)(CO)COC(=O)C(C)(C)CO`, the Potency result in assay [1] and in assay [2] was “inactive” throughout.
`COC(=O)C1=C(C)NC(C)=C(C(=O)OC(C)(C)CN(C)CCC(c2ccccc2)c2ccccc2)C1c1cccc([N+](=O)[O-])c1` (stereo unspecified): the Potency result in assay [1] and in assay [2] was “inactive” in each case.
Take `NC(=O)c1cn(Cc2c(F)cccc2F)nn1`: the Potency result in assay [1] and in assay [2] was “inactive” throughout.
As for `CC(C)COC(=O)COc1ccc(Cl)cc1Cl`, the Potency result in assay [1] and in assay [2] was “inactive” in each case.
With `NCCN`, the Potency result in assay [1] and in assay [2] was “inactive” each time.
Regarding `CCN1CCCC1=O`, the Potency result in assay [1] and in assay [2] was “inactive” each time.
For `O=C(O)CN1C(=O)c2cccc3cccc(c23)C1=O`, the Potency result in assay [1] and in assay [2] was “inactive” throughout.
On to `O=c1[nH]c2cc(C(F)(F)F)c(N3CCOCC3)cc2n(CP(=O)(O)O)c1=O`, for which the Potency entry in assay [1] and in assay [2] was “inactive” in each case.
Take `Nc1ccc(N=Nc2ccccc2)c(N)n1`: the Potency result in assay [1] and in assay [2] was “inactive” in each case.
With `O=C=Nc1ccc(Cc2ccc(N=C=O)cc2)cc1`, the Potency entry in assay [1] and in assay [2] was “inactive” in each case.
Consider `CCCc1c2oc(C(=O)O)cc(=O)c2cc2c(=O)cc(C(=O)O)n(CC)c12`, for which the Potency entry in assay [1] and in assay [2] was “inactive” each time.
In the case of `C/C(=C\c1ccc(C(=O)O)cc1)c1ccc2c(c1)C(C)(C)CCC2(C)C`, the Potency result in assay [1] and in assay [2] was “inactive” in each case.
For the compound `CC(C)(C)CC(C)(C)c1ccccc1O`, the Potency in assay [1] and in assay [2] was 61.4 µM (active) in each case.
Regarding `COc1ccccc1OCC(O)COC(N)=O` (stereo unspecified), the Potency entry in assay [1] and in assay [2] was “inactive” each time.
With `O=C1CCC(=O)N1Cl`, the Potency entry in assay [1] and in assay [2] was “inactive” throughout.
Regarding `C[C@H](CS)C(=O)N1CCC[C@H]1C(=O)O`, the Potency result in assay [1] and in assay [2] was “inactive” in each case.
Take `CC(=O)OC(C)C`: the Potency entry in assay [1] and in assay [2] was “inactive” throughout.
Consider `CN1C(C(=O)Nc2ccccn2)=C(O)c2sccc2S1(=O)=O`, for which the Potency result in assay [1] and in assay [2] was “inactive” each time.
On to `CCCCCCCCCCCC(=O)OC`, for which the Potency result in assay [1] and in assay [2] was “inactive” in each case.
`COc1ccc2cc(C=O)ccc2c1`: the Potency result in assay [1] and in assay [2] was “inactive” throughout.
Regarding `COc1ccc(OC)c(OC)c1`, the Potency result in assay [1] and in assay [2] was “inactive” in each case.
Take `OC1CCCCC1`: the Potency result in assay [1] and in assay [2] was “inactive” in each case.
Take `CCCCCCCCCCCCCOP(=O)(O)O`: the Potency entry in assay [1] and in assay [2] was “inactive” throughout.
In the case of `C=C(C)[C@H]1CC=C(C)C(=O)C1`, the Potency result in assay [1] and in assay [2] was “inactive” in each case.
For `CC1COC(=O)O1` (stereo unspecified), the Potency result in assay [1] and in assay [2] was “inactive” in each case.
For `CCOC(=O)C1=C[C@]2(CC)CCCN3CCc4c(n1c1ccccc41)[C@@H]32`, the Potency entry in assay [1] and in assay [2] was “inactive” each time.
For `NC1CCCCC1N` (stereo unspecified), the Potency entry in assay [1] and in assay [2] was “inactive” throughout.
Turning to `Cc1oc2c(NC(=O)c3c(Cl)cccc3Cl)cccc2c1C(C)(C)O`, the Potency result in assay [1] and in assay [2] was “inactive” in each case.
Consider `Oc1cccc(-c2c3nc(c(-c4cccc(O)c4)c4ccc([nH]4)c(-c4cccc(O)c4)c4nc(c(-c5cccc(O)c5)c5ccc2[nH]5)CC4)C=C3)c1`, for which the Potency result in assay [1] and in assay [2] was “inactive” each time.
For the compound `O=Cc1ccccc1S(=O)(=O)O`, the Potency result in assay [1] and in assay [2] was “inactive” in each case.
As for `Cc1ccc(=O)n(-c2ccccc2)c1`, the Potency result in assay [1] and in assay [2] was “inactive” throughout.
For `SC1CCCCC1`, the Potency result in assay [1] and in assay [2] was “inactive” throughout.
In the case of `CCCCCC=CCC=CCCCCCCCC(=O)OCC`, the Potency result in assay [1] and in assay [2] was “inactive” throughout.
`CSc1c(Cl)c(Cl)c(Cl)c(Cl)c1Cl`: the Potency result in assay [1] and in assay [2] was “inactive” throughout.
`Cc1ccc(N=Nc2c(O)c(C(=O)O)cc3ccccc23)c(S(=O)(=O)O)c1`: the Potency entry in assay [1] and in assay [2] was “inactive” in each case.
For the compound `Cc1ccc2ccccc2n1`, the Potency result in assay [1] and in assay [2] was “inactive” in each case.
As for `Cc1cc(=O)oc2cc(O)cc(O)c12`, the Potency entry in assay [1] and in assay [2] was “inactive” in each case.
Turning to `OCc1ccc(Cl)cc1Cl`, the Potency result in assay [1] and in assay [2] was “inactive” each time.
For `O=C(CO)[C@@H](O)[C@H](O)[C@@H](O)CO`, the Potency result in assay [1] and in assay [2] was “inactive” each time.
`Cc1cc(=O)oc2cc(O[C@@H]3SC[C@@H](O)[C@H](O)[C@H]3O)ccc12`: the Potency entry in assay [1] and in assay [2] was “inactive” in each case.
